MCF10A rerep – induces DNA re-replication in MCF 10a normal breast cells; MCF 10A DNA re-replication, Hoechst nuclear intensity, 48 h; Potency, µM (highest dose often 46.1 µM), for the others: top-dose activity, positive = re-replication, hits mostly activators; 350,000 tested, 2.9% active; AID 624296; further: potency means the concentration at half of the fitted maximal effect; % of control where 0% means no effect; nearly all actives have a fitted effect of over 50% in size
TDP1 cell noCPT – qHTS for Inhibitors of human tyrosyl-DNA phosphodiesterase 1 (TDP1): qHTS in cells in absence of CPT; DT40 Tdp1-/- hTDP1 cells, no CPT, ATP luminescence, 48 h; Potency, µM (top dose mostly 46.2 µM), for the others: at the highest dose activity change, negative = growth inhibition, most hits filed as inhibitors; 420,000 tested, 15% active; further: potency means the concentration at half of the fitted maximal effect; on the % scale 0 is the no-effect control and ±100 the full control effect; nearly all actives have a fitted effect of over 55% in size
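Chicken DT40 Tdp1-/- cells complemented with human TDP1, screened without camptothecin (DMSO vehicle only), 400 cells/well. Compounds pin-transferred, cells incubated at 37 °C for at least 48 hr. Growth read as ATP-dependent luminescence (CellTiter-Glo, 30 min at RT).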
SW480 rerep – DNA re-replication induction in SW480 cells; SW480 DNA re-replication, Hoechst DNA content imaging, 48 h; Potency, µM (titrated, usually from 46.1 µM), without a hit: at the top dose re-replication activation, usual class: activators; 340,000 tested, 1.8% active; further: potency means the concentration at half of the fitted maximal effect; % of control where 0% means no effect; nearly all actives have a fitted effect of over 55% in size
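Readout is total intensity of Hoechst-stained nuclei, excited at 405 nm and collected at 500-530 nm. Compound treatment lasted 48 hr at 37 C in 5% CO2 before staining.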
Chronic BCR inh – chronic active BCR signaling inhibition. ABC-DLBCL IkBa-CBG/CBR reporter, luminescence ratio, 4 h. Potency, µM (top dose mostly 46.1 µM), inactives show at the highest dose activity change, negative = inhibition, usual class: inhibitors. 340,000 tested, 0.05% active. AID 493014; active means well fitted inhibition curve with a large enough effect in the signal ratio, with a control signal flat, not every such curve was filed as active; inconclusive means small, poorly fitted or top-dose-only effect, or effect the other way, or a change in a side signal; the % refers to the signal ratio;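 further: potency means the concentration at half of the fitted maximal effect; plate controls were basal doxycycline-induced cells for no effect and cells given 10 µM MG132 for full effect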
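TMD8 ABC-DLBCL cells carrying doxycycline-inducible green luciferase fused to IkappaBalpha plus unfused red luciferase were exposed to compounds (up to 46 uM) for 4 hrs at 37C. Activity came from the overlap-corrected green/red luminescence ratio.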
IL-1B inflam inh – inhibitors of inflammasome signaling (IL-1 beta secretion); THP-1 LPS/ATP IL-1B secretion, AlphaLISA, 16 h; active compounds read low; activity change, % at 57.5 µM; 360,000 tested, 4.7% active; in the data active means activity change below about -50%; inconclusive means mostly about -30% to -49%; further: on the % scale 0 is the no-effect control and ±100 the full control effect
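THP-1 cells pretreated 1 hr with compounds (up to 57.5 uM final), then stimulated with LPS (250 ng/mL final) plus ATP (1.25 mM final); secreted IL-1B measured by AlphaLISA after 16 hr, decreased signal indicating inhibition.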
TDP1 cell CPT – DT40-hTDP1 cell growth loss with CPT. chicken DT40 Tdp1-/-;hTDP1 cells + 20 nM CPT, ATP luminescence, 48 h. Potency, µM (highest dose often 46.2 µM), for inactives: top-dose activity change, negative = growth inhibition, most hits filed as inhibitors. 420,000 tested, 12% active. AID 686979; further: potency means the concentration at half of the fitted maximal effect; on the % scale 0 is the no-effect control and ±100 the full control effect; nearly all actives have a fitted effect of over 55% in size
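Cell growth measured by CellTiter-Glo luminescence after a minimum 48 h, 37 C compound exposure with 20 nM CPT in Tdp1-knockout DT40 cells stably expressing hTDP1, seeded 400/well; qHTS titration format.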
Starred values were filed as active, the others as inactive; i = inactive; u = inconclusive; x = no result given; [ ] = another dose, or the depositor's remark. Rows were chosen to be rich in hits. Some 19% of all compounds tested hit in one or more screens of this group. Unless noted, the call rests on the fitted dose curve; in most records, active means well fitted curve in the direction sought with a large enough effect; inconclusive means small, poorly fitted or top-dose-only effect, or another doubt; inactive means no such curve, though single readings can be large; an effect the other way counts as inactive or inconclusive.

SMILES | MCF10A rerep | TDP1 cell noCPT | SW480 rerep | Chronic BCR inh | IL-1B inflam inh | TDP1 cell CPT
CCC(C)C1Nc2ccc(C(=O)NCCc3ccc(OC)c(OC)c3)cc2NC1=O (stereo not given) | u | u | u | 8% | 11 | 16µM*
O=C(C1CCN(S(=O)(=O)c2cccnc2)CC1)N1CCN(c2ccc(Cl)cc2)CC1 | -3% | 3.7µM* | -18% | -11% | -13 | 5.2µM*
O=C(NCCc1ccc(Cl)cc1)C1CCN(C(=O)c2ccc(F)cc2)CC1 | 6% | 18µM* | -8% | 8% | 36 | u
COc1cc(OC)cc(C(=O)Nc2ccc(S(=O)(=O)N3CCOCC3)cc2)c1 | 2% | 8% | -5% | 1% | u | -14%
O=C(CSc1nc2c(c(C(F)(F)F)n1)CCc1ccccc1-2)NCc1ccccc1 | 14% | 26µM* | -2% | 5% | 32 | u
CCCn1c(=N)c(C(=O)NC(C)c2ccccc2)cc2c(=O)n3ccccc3nc21 (stereo not given) | x | u | x | -1% | x | u
CCOC(=O)c1ccc(N2CCOCC2)c(NC(=O)c2ccc3c(c2)OCO3)c1 | 4% | -19% | 0% | -8% | 23 | -19%
O=C(CN1CCc2ccccc2C1)Nc1cc(S(=O)(=O)N2CCOCC2)ccc1N1CCCC1 | 10% | u | 2% | 2% | -19 | 15µM*
CCOc1ccc(S(=O)(=O)NCCc2ccccn2)cc1 | 13% | -25% | 9% | 5% | 6 | -12%
COc1ccc(-c2ccccc2)cc1NC(=O)C1(C)CCN1C(=O)C(C)C (stereo not given) | x | -52% | x | x | -17 | u
Cc1cccc(OCc2occc2C(=O)Nc2cccc(-n3cnnn3)c2)c1 | 1% | 0% | -1% | 1% | 58 | -23%
CCC(c1nnnn1CCOC)N(Cc1cc2c(C)cc(C)cc2[nH]c1=O)CC1CCCO1 (stereo not given) | 2% | u | 1% | -3% | -12 | u
Cc1cccc(CN2CCN([C@@H](c3ccccc3)c3ccc(Cl)cc3)CC2)c1 | u | x | 7%[20.6 µM] | x | x | x
O=C1c2ccccc2C(=O)C1c1ccc(Cl)cc1 | 3% | 2% | -2% | 0% | -9 | 3%
COc1cccc(OC)c1C(=O)N1CCNCC1 | 3% | -5% | -3% | 5% | 12 | -24%
COC(=O)[C@@H]1Cc2c([nH]c3ccccc23)C(C)(C)N1C(=O)CCl | 18µM* | 23µM* | 6.5µM* | u | -98* | 18µM*
COc1cccc(CNc2ccc([N+](=O)[O-])cc2C)c1 | 1% | 18µM* | u | -2% | -1 | u
N/C(=N\N=C/c1ccc(Br)cc1)N/N=C\c1ccc(Br)cc1 | 24% | u | 11% | -6% | -64* | u
COc1ccc(C2N(C(=O)c3ccccc3)CCN2C(=O)c2ccc(C)cc2)cc1 (stereo not given) | -1% | u | -13% | -26% | -13 | 29µM*
COCCn1c(=O)c(-c2cccs2)nc2cnc(Nc3ccccc3)nc21 | x | -3% | x | x | x | 1%
CC(C)[C@H](NS(=O)(=O)c1ccccc1)C(=O)OCC(=O)N1N=C(c2ccc(Cl)cc2)CC1c1ccco1 (stereo not given in full) | 26% | 13µM* | -1% | u | -72* | 18µM*
C#CCCc1cscc1/C=[N+](\[O-])c1ccc(C(=O)OCC)cc1 | -1% | u | 2% | -4% | -10 | 23µM*
CCCCCCCNC(=O)C1(CC2CC(c3cccc(Br)c3)=NO2)CCN(C(=O)C2CCCC2)CC1 (stereo not given) | 17% | u | 4% | -6% | -19 | 21µM*
COC(=O)n1c(=O)oc2cc(S(=O)(=O)N3CCCCC3)ccc21 | -6% | -16% | -4% | 1% | 4 | -22%
CCCCN(C)C(=O)C1CCN(Cc2ccc(OCc3ccccc3)cc2)CC1 | u | 16µM* | u | u | u | u
SMILES | MCF10A rerep | TDP1 cell noCPT | SW480 rerep | Chronic BCR inh | IL-1B inflam inh | TDP1 cell CPT
C=CCOc1ccccc1CN(C(=O)CCl)c1ccc2c(c1)OCO2 | u | 10µM* | 5.2µM* | u | -106* | 18µM*
C/C(=N\Nc1ccc([N+](=O)[O-])cc1)c1ccc(-n2nncc2C)cc1 | u | 21µM* | u | u | u | u
Cc1c(C(=O)NCC2COCCO2)cnn1-c1nccc(-c2cccs2)n1 (stereo not given) | x | -26% | x | x | x | -22%
c1ccc(-c2csc3ncnc(N4CCc5ccccc5C4)c23)cc1 | u | 16µM* | u | 0% | 0 | u
COc1ccc(OC)c(CNc2ncc(-c3ccc(Cl)cc3)n2C)c1 | x | 16µM* | x | x | x | 16µM*
CCOC(=O)[C@@H]1[C@H]2COc3ccc(Br)cc3[C@@H]2N2C(=O)N(c3ccc(Br)cc3)C(=O)[C@@]12C | 0% | u | -8% | 0% | -1 | u
Cc1ccc(NS(=O)(=O)c2ccc(C(=O)NC3CCN(Cc4ccccc4)CC3)cc2)cc1 | 8% | 15µM* | 18µM* | -10% | -93* | 15µM*
O=C(NCc1ccccn1)C1Nc2ccc(OC(F)(F)F)cc2C2C=CCC12 (stereo not given) | u | u | 0% | x | 22 | u
O=Nc1c(O)n(Cc2c(Cl)cccc2Cl)c2ccccc12 | u | -20% | u | u | u | 0%
CCc1cccc(OCCCCNCCOC)c1 | -4% | -28% | -4% | 1% | -7 | -10%
N#CC(=C1C=CC(=NO)C(Cl)=C1)c1ccc(Cl)cc1 | u | 3.7µM* | u | x | -54* | 4.6µM*
COc1ccc(CN2CCc3c(c(=O)n4ncc(C(=O)N5CCN(c6ccccc6F)CC5)c4n3C)C2)cc1 | x | 8.2µM* | x | x | x | 18µM*
O=C(CCN1CCN(Cc2ccccc2)CC1)NNC(=O)Nc1cccc([N+](=O)[O-])c1 | -31% | 8% | u | 5% | i | -2%
O=C(CCNC(=O)c1ccc([N+](=O)[O-])cc1)Nc1ccc(F)cc1F | 0% | 10% | -15% | -2% | -16 | -16%
COc1ccc(/C=C/C(=O)c2cc3cccc(OC)c3oc2=O)cc1 | u | 23µM* | u | -12% | -19 | u
